# Source: PubChem BioAssay (NCATS)
# “And” between values parts separate entries of the source, which are not always exact repeats. Equal values may be shown once. Inconclusive results are not listed. The source made the active and inactive calls. Unless noted, the call rests on the fitted dose curve; in most records, active means well fitted curve in the direction sought with a large enough effect; inconclusive means small, poorly fitted or top-dose-only effect, or another doubt; inactive means no such curve, though single readings can be large; an effect the other way counts as inactive or inconclusive.
# Assays:
# [1] = qHTS assay for measurement of the activity of small molecule inhibitors on Zika virus induced Caspase-3 activity in human astrocytoma cells (AID 1224859)
# How it was run: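 Luminescence read-out (Caspase-Glo 3/7, 30 min RT) of caspase activity in SNB-19 cells infected 6 h with ZIKV, 2 FFU/cell, after 1 h compound pretreatment; % inhibition from induction normalised to uninfected (0%) and infected (100%) wells.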
# [2] = qHTS Screen of the MIPE 4.0 Collection Against Ewings Sarcoma (RDES) (AID 1259252); further: nearly all actives have a fitted effect of over 35% in size; further: potency means the concentration at half of the fitted maximal effect
# How it was run: (§1)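 Log-phase cells in RPMI with 5% FBS attached for 4 h, then received compounds as a titration for 48 h at 37C, 5% CO2. Viability was read by CellTiter-Glo luminescence and normalized to DMSO and no-cell wells.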
# [3] = qHTS Screen of the MIPE 4.0 Collection Against Ewings Sarcoma (TC71) (AID 1259253); further: nearly all actives have a fitted effect of over 40% in size; further: potency means the concentration at half of the fitted maximal effect
# How it was run: as §1
# [4] = qHTS Screen of the MIPE 4.0 Collection Against Ewings Sarcoma (EW8) (AID 1259255); further: nearly all actives have a fitted effect of over 35% in size; further: potency means the concentration at half of the fitted maximal effect
# How it was run: as §1
# [5] = qHTS Screen of the MIPE 4.0 Collection Against Ewings Sarcoma (TC32) (AID 1259256); further: nearly all actives have a fitted effect of over 45% in size; further: potency means the concentration at half of the fitted maximal effect
# How it was run: as §1
# [6] = qHTS assay to identify small molecule inhibitors of chordoma cells - UCH-1 (AID 1259355); further: nearly all actives have a fitted effect of over 55% in size; further: potency means the concentration at half of the fitted maximal effect; series mostly up to about 46 µM
# How it was run: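 Screening used approved and investigational drugs in 15-point titration against 800 seeded cells per well. A fixed combination of auranofin with camptothecin, doxorubicin, rubitecan and topotecan followed compound addition, and growth was scored by CellTiter-Glo after 48hr.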
# [7] = NS1 protein of Zika virus - qHTS assay to identify small molecule inhibitors in human HEK 293 cells (AID 1347053); further: nearly all actives have a fitted effect of over 55% in size; further: potency means the concentration at half of the fitted maximal effect
# How it was run: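 Compound-treated (1 h pre-infection) HEK 293 cells infected with ZIKV MR766, MOI = 0.5; after 24 h at 37 C, NS1 read by TR-FRET; data normalized to uninfected and infected controls.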
# [8] = Identifying Small Molecule Inhibitors of Pancreatic Cancer Stem Cells (A2780, Spheroid) (AID 1259357); details: Potency: A2780 spheroid viability; further: potency means the concentration at half of the fitted maximal effect;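 further: spheroids pre-formed over 14 days in stem cell medium on hydrogel; compound exposure lasted 48 h before the ATP luminescence read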
# How it was run: (§2)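 Viability is scored by CellTiter-Glo luminescence 48 h after dosing, expressed as percent activity against vehicle and no-cell references. Spheroid formats rely on cells cultured 14 days in stem cell media beforehand.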
# [9] = Identifying Small Molecule Inhibitors of Pancreatic Cancer Stem Cells (Panc1, Spheroid) (AID 1259359);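 further: potency means the concentration at half of the fitted maximal effect; compound exposure lasted 48 h before reading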
# How it was run: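 Spheroids grown 14 days in stem cell media on nonadherent hydrogel before screening; cells attached 4 h, then compound exposure 48 h at 37C, 5% CO2. CellTiter-Glo luminescence normalized to DMSO (no inhibition) and no-cell wells (full inhibition).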
# [10] = Identifying Small Molecule Inhibitors of Pancreatic Cancer Stem Cells (A278, Adherent) (AID 1259361); further: nearly all actives have a fitted effect of over 35% in size
# How it was run: (§3)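 Spheroids grown 14 days in stem cell media on hydrogel-coated nonadherent plates; 2D lines seeded directly. Compounds added after 4 h attachment, 48 h at 37C, 5% CO2; CellTiter-Glo luminescence normalized to DMSO (no inhibition) and no-cell wells (full inhibition).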
# [11] = Identifying Small Molecule Inhibitors of Pancreatic Cancer Stem Cells (Panc1, Adherent) (AID 1259362); details: Potency: viability; further: potency means the concentration at half of the fitted maximal effect
# How it was run: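 Adherent (2D) versus sphere (3D) formats; spheres generated 14 d in SCM beforehand. Compound transferred by pin tool after 4 h, 48 h incubation, CellTiter-Glo endpoint.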
# [12] = P-glycoprotein substrates identified in KB-8-5-11 adenocarcinoma cell line, qHTS therapeutic library screen (AID 1346987); further: nearly all actives have a fitted effect of over 65% in size; further: potency means the concentration at half of the fitted maximal effect
# How it was run: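 In this qHTS, P-gp-rich KB-8-5-11 cells received library compounds across a concentration range. Viability was quantified by luminescence after 72 h at 37 degree C.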
# [13] = Identifying Small Molecule Inhibitors of Pancreatic Cancer Stem Cells (SN12C, Spheroid) (AID 1259360); details: Potency: SN12C spheroid viability; further: potency means the concentration at half of the fitted maximal effect
# How it was run: as §2
# [14] = P-glycoprotein substrates identified in KB-3-1 adenocarcinoma cell line, qHTS therapeutic library screen (AID 1346986); further: nearly all actives have a fitted effect of over 60% in size;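 further: potency means the concentration at half of the fitted maximal effect; potency is for cytotoxicity meaning loss of cell viability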
# How it was run: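 Viability by CellTiter-Glo after 72 h compound exposure at 37 degree C, 5% CO2. Cytotoxic call: curve class -1.1 to -2.4, maximum response >50%, AC50 < 10 uM, compared across KB-3-1 and P-gp-overexpressing KB-8-5-11.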
# [15] = Identifying Small Molecule Inhibitors of Pancreatic Cancer Stem Cells (SN12C, Adherent) (AID 1259358);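 further: potency means the concentration at half of the fitted maximal effect; cell survival measured after 48 h of compound exposure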
# How it was run: as §3
# [16] = target: Atrial natriuretic peptide receptor 1 (Homo sapiens) (UniProt P16066); assay: Natriuretic polypeptide receptor (hNpr1) antagonism - Pilot screen (AID 1347049; calls by dose curve;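 further: agonist-evoked cGMP luminescence read 20 min after hNppA addition; series mostly up to about 58 µM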)
# How it was run: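 cGMP-sensor HEK293/hNpr1 cells, 1500/well, plated overnight at 37C. 2% GloSensor reagent, 2 h RT. Compound (23 nL pin transfer) 30 min RT, baseline luminescence pre-read. 0.1 nM hNppA, 20 min RT, post-read.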
# [17] = target: Atrial natriuretic peptide receptor 2 (Homo sapiens) (UniProt P20594); assay: Natriuretic polypeptide receptor (hNpr2) antagonism - Pilot subtype selectivity assay (AID 1347050; calls by dose curve)
# How it was run: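 Luminescence from a genetically encoded cGMP luciferase biosensor in hNpr2-expressing HEK293 cells is read before and 20 min after adding 1 nM hNppC. Test compounds, in interplate 1:5 titrations, are added 30-50 min ahead of the agonist.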
# Chain of Atrial natriuretic peptide receptor 1 (Homo sapiens) (P16066 whole entry, looked up): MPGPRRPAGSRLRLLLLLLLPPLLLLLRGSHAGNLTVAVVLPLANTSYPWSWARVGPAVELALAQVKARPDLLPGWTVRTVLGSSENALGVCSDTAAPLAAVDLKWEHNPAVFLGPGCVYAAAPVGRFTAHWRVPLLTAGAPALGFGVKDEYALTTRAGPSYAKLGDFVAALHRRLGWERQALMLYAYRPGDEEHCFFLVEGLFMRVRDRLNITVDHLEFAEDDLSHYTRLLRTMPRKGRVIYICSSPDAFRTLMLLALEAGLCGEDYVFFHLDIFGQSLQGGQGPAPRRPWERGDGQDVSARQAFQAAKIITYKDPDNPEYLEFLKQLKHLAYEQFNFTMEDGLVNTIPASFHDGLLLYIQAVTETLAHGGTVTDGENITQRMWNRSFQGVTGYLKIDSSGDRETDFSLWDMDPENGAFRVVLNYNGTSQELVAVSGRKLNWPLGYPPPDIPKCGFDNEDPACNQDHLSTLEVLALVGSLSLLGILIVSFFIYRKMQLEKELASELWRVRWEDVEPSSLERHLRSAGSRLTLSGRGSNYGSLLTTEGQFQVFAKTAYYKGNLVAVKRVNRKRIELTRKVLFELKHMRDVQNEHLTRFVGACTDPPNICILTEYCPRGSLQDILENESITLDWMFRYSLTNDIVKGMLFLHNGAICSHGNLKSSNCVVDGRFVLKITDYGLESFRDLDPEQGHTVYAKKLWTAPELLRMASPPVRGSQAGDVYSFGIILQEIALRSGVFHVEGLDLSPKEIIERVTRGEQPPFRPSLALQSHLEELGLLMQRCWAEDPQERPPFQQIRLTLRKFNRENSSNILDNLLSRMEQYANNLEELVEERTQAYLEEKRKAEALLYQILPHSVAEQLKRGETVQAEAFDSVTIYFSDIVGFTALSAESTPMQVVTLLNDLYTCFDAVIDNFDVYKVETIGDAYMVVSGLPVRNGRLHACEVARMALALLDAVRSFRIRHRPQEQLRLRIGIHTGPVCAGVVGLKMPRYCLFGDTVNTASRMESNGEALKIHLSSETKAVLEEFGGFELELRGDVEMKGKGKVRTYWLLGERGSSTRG
# Chain of Atrial natriuretic peptide receptor 2 (Homo sapiens) (P20594 whole entry, looked up): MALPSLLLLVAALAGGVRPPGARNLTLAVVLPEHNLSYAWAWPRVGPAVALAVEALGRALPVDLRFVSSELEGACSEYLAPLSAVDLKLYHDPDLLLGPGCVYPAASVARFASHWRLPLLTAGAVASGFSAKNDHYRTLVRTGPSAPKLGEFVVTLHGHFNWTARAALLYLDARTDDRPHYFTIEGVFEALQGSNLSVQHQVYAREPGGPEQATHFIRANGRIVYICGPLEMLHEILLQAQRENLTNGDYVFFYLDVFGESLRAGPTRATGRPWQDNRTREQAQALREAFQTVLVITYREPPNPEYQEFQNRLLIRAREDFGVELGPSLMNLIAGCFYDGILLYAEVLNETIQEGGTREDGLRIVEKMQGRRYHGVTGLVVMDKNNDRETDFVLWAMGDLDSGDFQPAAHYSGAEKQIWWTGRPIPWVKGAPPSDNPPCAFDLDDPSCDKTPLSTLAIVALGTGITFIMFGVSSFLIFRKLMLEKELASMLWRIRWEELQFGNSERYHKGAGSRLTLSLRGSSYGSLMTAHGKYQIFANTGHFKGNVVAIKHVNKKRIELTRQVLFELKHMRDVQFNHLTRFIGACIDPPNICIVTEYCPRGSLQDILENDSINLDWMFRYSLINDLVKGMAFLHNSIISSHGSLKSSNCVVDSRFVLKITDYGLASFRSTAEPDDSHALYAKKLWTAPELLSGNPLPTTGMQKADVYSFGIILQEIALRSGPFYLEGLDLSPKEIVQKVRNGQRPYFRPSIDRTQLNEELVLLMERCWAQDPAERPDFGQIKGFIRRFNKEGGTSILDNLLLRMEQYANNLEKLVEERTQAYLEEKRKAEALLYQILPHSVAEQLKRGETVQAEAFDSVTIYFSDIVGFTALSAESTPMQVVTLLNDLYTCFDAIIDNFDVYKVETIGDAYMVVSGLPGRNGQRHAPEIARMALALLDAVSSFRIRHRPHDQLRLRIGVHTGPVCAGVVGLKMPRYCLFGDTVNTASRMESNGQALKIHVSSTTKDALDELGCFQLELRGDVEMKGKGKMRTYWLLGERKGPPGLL
SMILES,Potency [1],Potency [2],Potency [3],Potency [4],Potency [5],Potency [6],Potency [7],Potency [8],Potency [9],IC50 (viability decrease) [10],Potency [11],Potency [12],Potency [13],Potency [14],Potency [15],Potency [16],outcome [17]
Nc1ccn([C@@H]2CS[C@H](CO)O2)c(=O)n1,inactive,inactive,inactive,inactive,inactive,inactive,inactive,,,,,,,,,,
Nc1cc(C(F)(F)F)c(-c2cc(N3CCOCC3)nc(N3CCOCC3)n2)cn1,inactive,0.372 µM (active),1.05 µM (active),0.59 µM (active),0.264 µM (active),,,1.48 µM (active),0.833 µM (active),0.662 µM (active),1.87 µM (active),469 nM (active) and 1.16 µM (active),,,,,
C=CC(=O)Nc1cc2c(Nc3ccc(F)c(Cl)c3)ncnc2cc1OCCCN1CCOCC1,inactive,20.9 µM (active),14.8 µM (active),16.6 µM (active),14.8 µM (active),,,23.5 µM (active),,16.6 µM (active),,,20.9 µM (active),inactive,,,
NC1(Cc2ccc(Cl)cc2)CCN(c2ncnc3[nH]ccc23)CC1,inactive,16.6 µM (active),18.7 µM (active),16.6 µM (active),16.6 µM (active),,,,,,,,,,,,
COC(=O)c1ccc2c(C(=Nc3ccc(N(C)C(=O)CN4CCN(C)CC4)cc3)c3ccccc3)c(O)[nH]c2c1,inactive,0.148 µM (active),0.743 µM (active),3.32 µM (active),1.48 µM (active),,inactive,,13.2 µM (active),4.69 µM (active),,,18.7 µM (active),,18.7 µM (active),,
CC(C)c1ccc(Cn2ccc3c4c(N)nc(NC5CC5)nc4ccc32)cc1,inactive,9.35 µM (active),1.05 µM (active),3.32 µM (active),1.32 µM (active),,3.32 µM (active),14.8 µM (active),5.26 µM (active),0.332 µM (active),0.743 µM (active),1.18 µM (active),8.33 µM (active),,7.43 µM (active),,
c1ccc2c(CCNc3ccc(Nc4ccncc4)cc3)c[nH]c2c1,inactive,16.6 µM (active),14.8 µM (active),5.26 µM (active),5.26 µM (active),,8.33 µM (active),inactive,,16.6 µM (active),,,23.5 µM (active),,,,
COC(=O)C[C@](O)(CCCC(C)(C)O)C(=O)O[C@@H]1C(OC)=C[C@]23CCCN2CCc2cc4c(cc2[C@H]13)OCO4,inactive,inactive,inactive,inactive,inactive,0.199 µM (active),inactive,,,,,,,,,,
O=C(C=Cc1c(C(=O)O)[nH]c2cc(Cl)cc(Cl)c12)Nc1ccccc1,inactive,inactive,inactive,inactive,inactive,,inactive,inactive,,,inactive,,inactive,,,,
COc1cc(=C2C=c3ccccc3=N2)[nH]c1=Cc1[nH]c(C)cc1C,inactive,1.87 µM (active),0.469 µM (active),2.35 µM (active),1.18 µM (active),,,20.9 µM (active),1.48 µM (active),14.8 µM (active),,,,,,,
C[C@]1(CO)CN(c2cc(C(=O)Nc3ccc4c(c3)-c3c(c(C(N)=O)nn3-c3ccc(F)cc3)CC4)c(Cl)cn2)C[C@@]1(C)CO,inactive,14.8 µM (active),13.2 µM (active),16.6 µM (active),13.2 µM (active),,4.69 µM (active),inactive,,,,inactive,inactive,5.8 µM (active),,,
O=C(Nc1cc(C(F)(F)F)cc(C(F)(F)F)c1)c1cc(Cl)ccc1O,inactive,1.18 µM (active),1.05 µM (active),2.35 µM (active),1.18 µM (active),,2.64 µM (active),0.526 µM (active),0.372 µM (active),,0.0332 µM (active),187 nM (active) and 820 nM (active),0.833 µM (active),,,,
CC[C@H](CO)Nc1nc(NCc2ccccc2)c2ncn(C(C)C)c2n1,inactive,16.6 µM (active),20.9 µM (active),29.6 µM (active),20.9 µM (active),,inactive,20.9 µM (active),,18.7 µM (active),,18.7 µM (active),,,,inactive,inactive
CC(C)(C)NC(=O)[C@H]1CN(Cc2cccnc2)CCN1C[C@@H](O)C[C@@H](Cc1ccccc1)C(=O)N[C@H]1c2ccccc2C[C@H]1O,inactive,1.05 µM (active),1.18 µM (active),4.18 µM (active),1.32 µM (active),inactive,,,,,,23.5 µM (active),,,,,
O=C(O)Cn1nnc(-c2cc(N3CCC(Oc4cc(F)ccc4Br)CC3)no2)n1,inactive,inactive,inactive,inactive,inactive,,,,,,,,,,,,
Nc1ccc(S(=O)(=O)Nc2ncccn2)cc1,inactive,inactive,inactive,inactive,inactive,inactive,inactive,,,,,,,,,,
